# According to PubChem BioAssay:
# The source made the active and inactive calls.
# Tested on: Neuregulin-1 EGF-like domain
# Assay: binders of neuregulin-1 EGF-like domain, primary screen, biochemical, small-molecule microarray, 635 nm fluorescence (AID 1081);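 further: binding of the protein to compounds printed on small-molecule microarray slides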
# Conditions: small-molecule microarray binding, higher = more signal
row,Compound,composite z-score
1,O=C(NCCN1CCOCC1)[C@@H]1c2ccccc2C(=O)N(Cc2cc(C(F)(F)F)cc(C(F)(F)F)c2)[C@H]1c1ccc(CO)cc1,1.25
2,C=C(CCCC)/C(=C/C[C@H](OC(C)=O)c1ccccc1OCCO)c1cnc2ccccc2c1,1.04
3,COC(=O)[C@@]1(Cc2ccc(OC)cc2)[C@H]2c3cc(C(=O)N4CCCC4)n(CCc4ccc(O)c(O)c4)c3C[C@H]2CN1C(=O)c1ccccc1,1.11
4,Cc1ccc(S[C@]2(C(=O)NCC(C)C)CC(=O)N(Cc3cc(C(F)(F)F)cc(C(F)(F)F)c3)[C@@H]2c2ccc(CO)cc2)cc1,1.44
5,O=C(NC1CC1)[C@@H]1c2ccccc2C(=O)N(C2Cc3ccccc3C2)[C@H]1c1ccc(CO)cc1,0.807
6,O=C1OCCC=C[C@H]2OC34C=CCN(CCN5CCOCC5)C(=O)[C@H]3N(CCCCCO)C(=O)[C@@H]4C12 (stereo partly specified),1.42

# Tested on: not listed separately
# Assay: FRG1 promoter luciferase signal modulators, primary screen, FRG1 inhibition for FSHD, cell-based, C2C12 myotubes, firefly/Renilla luciferase, luminescence (AID 1084)
# Conditions: higher = more signal, called active from +8 up or from −8 down
row,Compound,z-score
1,COc1ccc(NC(=O)O[C@H]2[C@H](OC(=O)c3cc4ccccc4[nH]3)[C@@H](OC(=O)c3cc4ccccc4[nH]3)[C@@H](OC)O[C@@H]2CO)cc1,2.22 (inactive)
2,C=C(CCCC)C(=O)CC[C@H](OC(=O)c1cccnc1)c1ccc(OCCO)cc1,-0.916 (inactive)
3,C=CCN1C(=O)[C@]2(Cc3ccccc3)N=C(c3ccc(OCCCO)cc3)O[C@@H]2c2ccccc21,-1.05 (inactive)
4,CC(=O)NCCCC[C@@H]1NC(=O)[C@H]2C[C@@H](C(=O)NCCCCCNC(=O)CS)[C@@H](c3ccc(O)cc3)N2C1=O,0.515 (inactive)
5,C=CCC(OC(C)=O)[C@@H]1[C@@H](N(Cc2cc3ccccc3o2)C(=O)Cc2ccc(OC)cc2)c2cc(OCCCO)ccc2N1C(=O)c1ccc2ccccc2c1 (stereo partly specified),-0.194 (inactive)
6,CC(c1ccccc1)C(O)C1C=CC2C(=O)N(c3ccccc3)C(=O)C2N1Nc1ccccc1 (stereo unspecified),-1.41 (inactive)
7,COc1ccc([C@H]2C[C@H]3C(Br)=C[C@@]2(CO)C(=O)[C@]32CO2)cc1,1.26 (inactive)
8,COCCOC(=O)N1C(=O)[C@@]2(c3cc(C#CCCO)ccc31)[C@H](c1ccc(OCCO)cc1)N1[C@H](c3ccccc3)[C@H](c3ccccc3)OC(=O)[C@H]1[C@@H]2C(N)=O,-0.485 (inactive)
9,CCCCN1CC=CC23O[C@@H]4/C=C\CCCOC(=O)C4[C@H]2C(=O)N(CCCCCO)[C@@H]3C1=O (stereo partly specified),0.368 (inactive)
10,NCCCCCCNC(=O)[C@H]1C[C@H]2C(=O)N[C@@H](Cc3ccccc3)C(=O)N2[C@H]1c1cccc(OCCO)c1,1.7 (inactive)
11,COc1ccc([Si](C)(C)[C@@H]2[C@@H](CCn3cc(CCO)nn3)O[C@]3(C(=O)N(Cc4cccc(N5C(=O)c6cccc7cccc5c67)c4)c4ccccc43)[C@H]2C)cc1,-1.56 (inactive)
12,CC(=O)Nc1cc(Br)ccc1C(=O)NCc1ccccc1,0.0163 (inactive)
13,CCCCCN1CC=CC23O[C@@H]4C=CCOC(=O)[C@@H]4[C@H]2C(=O)N(C(C)CO)[C@@H]3C1=O (stereo partly specified),-0.02 (inactive)
14,CCOC(=O)C1=C[C@@H](C(C)C)N(S(=O)(=O)c2ccc(C)cc2)[C@H]1c1ccccc1F,-1.83 (inactive)
15,CS(=O)(=O)CCOC(=O)C1=CC(CCCO)=CC(C2CC2)N(Cc2cc3c(cc2Br)OCO3)C=C1C(=O)OCCS(C)(=O)=O (stereo unspecified),-0.517 (inactive)
16,Cc1c(NC(=O)/C(C#N)=C/c2cccc([N+](=O)[O-])c2)c(=O)n(-c2ccccc2)n1C,0.807 (inactive)
17,C=CCN1Cc2ccccc2[C@@H]2OC(c3ccc(OCCCO)cc3)=N[C@]2(CCS(=O)(=O)c2ccccc2)C1=O,-3.43 (inactive)
18,C=CCNC(=O)[C@@H]1[C@H]2C(=O)O[C@H](c3ccccc3)[C@H](c3ccccc3)N2[C@H](c2ccc(OCCO)cc2)[C@@]12C(=O)N(C(=O)OCCOC)c1ccc(C#CCC(C(=O)OC)C(=O)OC)cc12,1.26 (inactive)

row,Compound,z-score
1,CN1C(=O)C2C=CC(C(O)C=Cc3ccc([N+](=O)[O-])cc3)N(Nc3ccccc3)C2C1=O (stereo unspecified),2.12 (inactive)
2,COCCOC(=O)N1C(=O)[C@@]2(c3cc(C#CC4=CCCCC4)ccc31)[C@H](c1ccc(OCCO)cc1)N1[C@H](c3ccccc3)[C@H](c3ccccc3)OC(=O)[C@H]1[C@@H]2C(=O)N1CCc2cc(OC)c(OC)cc2C1,-0.211 (inactive)
3,CC(C)CN1C(=O)[C@@]2(c3ccc([N+](=O)[O-])cc3)CC(=O)N(C3CCCCC3)[C@@H]2c2ccc(CO)cc21,0.953 (inactive)
4,C#CCN1[C@H](/C=C/C2CC2)[C@H](Cc2ccccc2)OC(=O)[C@@H]1Cc1ccccc1,-4.01 (inactive)
5,COc1ccccc1CN1C(=O)c2ccccc2[C@@]2(Cc3ccccc3N(CCCN(C)C)C2=O)[C@@H]1c1ccc(CO)cc1,0.0544 (inactive)
6,COC(=O)[C@@]1(CCC(=O)OC(C)(C)C)N=C(c2ccc(OCCCO)cc2)O[C@H]1c1ccccc1,0.174 (inactive)
7,O=C(O)[C@@]1(CCS(=O)(=O)c2ccccc2)N=C(c2ccc(OCCCO)cc2)O[C@H]1c1ccccc1,2.18 (inactive)
8,C=CCN(Cc1ccccc1)C(=O)C(c1cccs1)N(C(=O)/C=C\C(=O)O)c1ccc(CCOCCO)cc1 (stereo unspecified),0.988 (inactive)
9,CC(C)NC(=O)[C@@H]1c2ccccc2C(=O)N(C(C)C)[C@H]1c1ccc(CO)cc1,0.229 (inactive)
10,C=CCC(OC(C)=O)[C@@H]1[C@@H](N(Cc2ccc(-c3cccc(C(F)(F)F)c3)o2)C(=O)c2cccc3ccccc23)c2cc(OCCCO)ccc2N1C(=O)Cc1ccc2ccccc2c1 (stereo partly specified),0.3 (inactive)
11,COc1ccc([Si](C)(C)[C@@H]2[C@@H](CCn3cc([C@H](O)c4ccccc4)nn3)O[C@]3(C(=O)N(Cc4cccc(N5CCC5=O)c4)c4ccccc43)[C@H]2C)cc1,0.795 (inactive)
12,O=C(NCCN1CCOCC1)[C@@H]1c2ccccc2C(=O)N(Cc2cc(C(F)(F)F)cc(C(F)(F)F)c2)[C@H]1c1ccc(CO)cc1,0.0006 (inactive)
13,C=C(CCCC)/C(=C/C[C@H](OC(C)=O)c1ccccc1OCCO)c1cnc2ccccc2c1,-1.48 (inactive)
14,COC(=O)[C@@]1(Cc2ccc(OC)cc2)[C@H]2c3cc(C(=O)N4CCCC4)n(CCc4ccc(O)c(O)c4)c3C[C@H]2CN1C(=O)c1ccccc1,2.61 (inactive)
15,Cc1ccc(S[C@]2(C(=O)NCC(C)C)CC(=O)N(Cc3cc(C(F)(F)F)cc(C(F)(F)F)c3)[C@@H]2c2ccc(CO)cc2)cc1,-0.775 (inactive)
16,O=C(NC1CC1)[C@@H]1c2ccccc2C(=O)N(C2Cc3ccccc3C2)[C@H]1c1ccc(CO)cc1,-0.838 (inactive)
17,O=C1OCCC=C[C@H]2OC34C=CCN(CCN5CCOCC5)C(=O)[C@H]3N(CCCCCO)C(=O)[C@@H]4C12 (stereo partly specified),-0.521 (inactive)
